Laboratory results reported in the supplement of paper PMC10681739.

Experiments:
ETS1 [1] = target: T1, ETS1 (UniProt P14921); assay: ETS1 binding intensity (PBM fluorescence), ETS1 alone (arbitrary fluorescence units); higher = stronger binding; settings: ETS1 concentration 1 nM; RUNX1 concentration 0 nM
T1 sequence: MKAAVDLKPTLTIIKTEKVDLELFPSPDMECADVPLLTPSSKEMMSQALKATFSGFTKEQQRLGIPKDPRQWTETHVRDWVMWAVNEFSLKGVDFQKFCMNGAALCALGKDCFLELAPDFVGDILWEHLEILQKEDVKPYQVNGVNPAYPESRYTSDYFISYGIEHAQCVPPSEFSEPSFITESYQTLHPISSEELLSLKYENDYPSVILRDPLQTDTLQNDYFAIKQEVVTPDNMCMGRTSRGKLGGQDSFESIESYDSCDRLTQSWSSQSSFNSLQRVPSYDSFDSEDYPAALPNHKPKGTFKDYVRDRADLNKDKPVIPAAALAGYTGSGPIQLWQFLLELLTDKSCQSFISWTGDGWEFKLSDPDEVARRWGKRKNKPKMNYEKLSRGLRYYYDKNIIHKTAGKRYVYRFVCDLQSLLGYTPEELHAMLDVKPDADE

ETS1 [2] = target: T1, ETS1; assay: ETS1 binding intensity (PBM fluorescence) in presence of RUNX1, normalised to ETS1-only experiment (arbitrary fluorescence units); higher = stronger binding; settings: ETS1 concentration 1 nM; RUNX1 concentration 25 nM

Row | Sequence | ETS1 binding intensity (ETS1 [1]) | ETS1 binding intensity (ETS1 [2])
1 | CCACTCCCAGCTCCATCCTGTGGGTAGAACTCAGTG | 477 | 452
2 | AATTCCCAGGAAGCACTCGGCAGCCACAAACTGATG | 539 | 483
3 | TAAAGCGGAAGGGGCCGGCTCTGCGGCCTGGCCGCT | 553 | 770
4 | ACCACCCCCCGTTTCCTCCGAAGTGGTTGGTGCCTT | 590 | 494
5 | CAGATTCGTGTTTCCGTGCCCGCAGCTCCGTCAGCT | 467 | 362
6 | GCCACGCAGTTCCCTTCCTGCGGCGTCCTCCACACC | 561 | 421
7 | GCCCCTCTTCCTGACTCACACAACCGCCTCTAGTCT | 457 | 330
8 | CTGGGGCTGAGGGAGGGATGTGGTGGGGCCCAGGCT | 411 | 521
